The supplement of paper PMC12669032
Values without a mark were called inactive.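 How the source made its calls: active = AUC reduced over 20% with Padj below 0.05 in at least 2 of 3 replicates; inactive = otherwise.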

Assays:
[1] = system: Roseburia intestinalis; experiment: growth AUC relative to DMSO control (median of replicates) (fraction); higher = more growth (less inhibition), active = hit call of the paper; conditions: 20 µM; 24 h
Procedure, shortened: (§1)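 Gut bacterial monocultures were grown anaerobically at 37 °C in mGAM, starting at OD600 0.05, with 20 µM compound (1% DMSO) in round-bottom 96-well plates under pierced gas-permeable seals. OD600 was read hourly for 24 h. Area under the growth curve (minimum OD set to 0) was normalised to the plate median of DMSO controls, or to row and column medians on the industrial chemical plate. The value is the median of three biological replicates grown on separate days.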

[2] = system: Streptococcus salivarius; experiment: as above; conditions: 20 µM; 24 h
Procedure, shortened: as §1

Row | Structure (SMILES) | growth AUC [1] | growth AUC [2]
1 | CCOP(=S)(OCC)Oc1cnc2ccccc2n1 | 0.99 | 0.954
2 | CCOP(=S)(OCC)SCn1nnc2ccccc2c1=O | 1.11 | 0.993
3 | Cc1cc(OC(=O)N(C)C)nn1C(=O)N(C)C | 1.06 | 0.971
4 | Oc1ccccc1Cl | 0.965 | 1.01
5 | CC(C)CC(C)c1sccc1NC(=O)c1cn(C)nc1C(F)(F)F (stereo not drawn) | 0.998 | 0.984
6 | CON(C)C(=O)Nc1ccc(Br)c(Cl)c1 | 0.957 | 0.956
7 | O=C(NC(=O)c1ccccc1Cl)Nc1ccc(OC(F)(F)F)cc1 | 0.918 | 0.951
8 | C=CCN(CC=C)C(=O)C(Cl)Cl | 1 | 0.99
9 | CCOP(=S)(OCC)SCSP(=S)(OCC)OCC | 1.09 | 0.958
10 | CN(C)C(=O)Nc1cccc(OC(=O)NC(C)(C)C)c1 | 1.05 | 0.975
11 | CNC(=O)N(C)c1nc2ccccc2s1 | 0.989 | 1
12 | CCc1cccc(C)c1N(C(=O)CCl)C(C)COC (stereo not drawn) | 1.07 | 1.05
13 | OC(c1ccc(Cl)cc1)(c1cncnc1)c1ccccc1Cl (stereo not drawn) | 1 | 0.939
14 | CCS(=O)(=O)c1cccnc1S(=O)(=O)NC(=O)Nc1nc(OC)cc(OC)n1 | 1 | 0.93
